Bioassay records (PubChem)
SENP8 block-1 – SENP8 (human) protease inhibition; Q96LD8; recombinant SENP8, Nedd8 substrate fluorescence; inhibition, % at 20 µM; 360,000 compounds, 0.64% hits; AID 602440; in the data active = inhibition mostly above about 40%, no sharp cut-off; inactive = mostly below about 27%
PPC-1+TRAIL kill – PPC-1 cancer cell killing with TRAIL present. 220,000 compounds, 0.41% hits. cell killing (% activity), % at 4 µM or 5 µM. PPC-1 cells + TRAIL, ATPLite viability luminescence;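 active = cell killing above 50% in the first pass at 4 µM, then a duplicate retest at 5 µM averaging 50% or more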;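 note: plate controls were cells with TRAIL plus DMSO for no effect and medium-only wells lacking cells for full effect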
SENP8 block-2 – inhibitors of human SENP8 protease | purified SENP8, Z-RLRGG-aminoluciferin cleavage, luminescence | 330,000 compounds, 1.2% hits | inhibition, % at 10 µM | Q96LD8; in the data active = inhibition above about 50%
SENP7 block – SENP7 protease inhibition. Q9BQF6. recombinant SENP7, Z-RLRGG-aminoluciferin luminescence, 40 min. inhibition, % at 5 µM. 330,000 compounds, 1.5% hits;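 active = inhibition above about 50% at the single test dose, limit read from the data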;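 note: plate controls were DMSO with enzyme for no effect and no enzyme buffer wells for full effect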
SENP6 inh – SENP6 protease inhibition. inhibition, % at 10 µM. 330,000 compounds, 1.8% hits. Q9GZR1. Recombinant SENP6 catalytic domain, aminoluciferin luminescence;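 active = inhibition above about 50% at the single tested dose, limit read from the data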;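 note: plate controls were DMSO wells with enzyme for no effect and DMSO wells lacking enzyme for full effect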
Target sequence (Q9GZR1 628-1112 limits assumed): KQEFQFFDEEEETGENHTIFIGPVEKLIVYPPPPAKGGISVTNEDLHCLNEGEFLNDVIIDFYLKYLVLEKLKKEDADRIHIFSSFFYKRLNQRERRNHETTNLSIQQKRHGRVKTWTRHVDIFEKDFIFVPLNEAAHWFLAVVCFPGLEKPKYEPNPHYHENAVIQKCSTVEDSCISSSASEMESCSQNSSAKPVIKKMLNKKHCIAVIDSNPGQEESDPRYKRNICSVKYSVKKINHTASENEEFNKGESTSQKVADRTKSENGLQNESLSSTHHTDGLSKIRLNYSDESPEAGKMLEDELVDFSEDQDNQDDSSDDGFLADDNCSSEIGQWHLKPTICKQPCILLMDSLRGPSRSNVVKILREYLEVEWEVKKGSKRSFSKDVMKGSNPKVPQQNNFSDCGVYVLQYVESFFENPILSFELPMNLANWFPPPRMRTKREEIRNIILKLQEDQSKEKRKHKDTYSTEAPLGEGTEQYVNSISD
C8 TRAIL sens – caspase-8 TRAIL sensitization; 360,000 compounds, 1% hits; NB7+C8 cells + TRAIL, ATPlite viability luminescence; inhibition (viability loss, TRAIL sensitization), % at 10 µM;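 active = compounds causing at least 50% loss of cell viability in the single-dose screen, relative to plate controls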
SENP8 conf-1 – human SENP8 inhibition, confirmed. Recombinant SENP8, Z-RLRGG-aminoluciferin luminescence, 60 min. AID 488912. shares compounds with SENP7 block. 6,200 compounds, 40% hits. inhibition, % at 12.5 µM;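 active = mean inhibition across replicates above about 50%, limit read from the data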
SENP6 conf – confirmation of human SENP6 protease inhibitors. shares compounds with SENP7 block. recombinant SENP6, Z-RLRGG-aminoluciferin luminescence. inhibition, % at 12.5 µM. 6,200 compounds, 58% hits. AID 488915
SENP7 confirm – human SENP7 inhibition, confirmed | recombinant SENP7, Z-RLRGG-aminoluciferin luminescence, 40 min | shares compounds with SENP7 block | 6,200 compounds, 69% hits | inhibition, % at 12.5 µM
Casp3 select – inhibits human caspase-3 in SENP selectivity test; AID 488918; purified caspase-3, Z-DEVD-aminoluciferin luminescence, 60 min; inhibition, % at 12.5 µM; 6,200 compounds, 60% hits; shares compounds with SENP7 block;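 active = mean inhibition above about 50%, limit read from the data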;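 note: plate controls were enzyme with DMSO for no effect and wells without caspase-3 for full effect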
Target sequence (P42574 28-227 limits assumed): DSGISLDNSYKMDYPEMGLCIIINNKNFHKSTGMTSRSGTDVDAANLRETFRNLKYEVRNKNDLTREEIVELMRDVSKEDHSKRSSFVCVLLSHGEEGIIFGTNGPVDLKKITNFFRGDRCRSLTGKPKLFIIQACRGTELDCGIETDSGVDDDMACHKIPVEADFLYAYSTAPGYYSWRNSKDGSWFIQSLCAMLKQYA
SENP luc ctr – luminescence interference (SENP counter-screen); shares compounds with SENP7 block; inhibition, % at 12.5 µM; Pre-incubated SENP8/Z-RLRGG-aminoluciferin, luciferase luminescence interference; 6,200 compounds, 39% hits;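 active = mean inhibition above about 50% when retested at one dose, limit read from the data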;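 note: plate controls were DMSO wells with completed reaction for no effect and substrate without enzyme for full effect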
SENP8 conf-2 – SENP8 (human) inhibition, single concentration confirmation. purified SENP8, Nedd8-AMC/pro-Nedd8 cleavage fluorescence, 30 min. 1,400 compounds, 15% hits. inhibition, % at 25 µM. AID 624319. shares compounds with SENP8 block-1; in the data active = inhibition mostly above about 39%, no sharp cut-off; inactive = mostly below about 34%
Active calls of the source: *; nt = not tested or not shown. The list is not random: actives were taken first. Their share in the collection is about 3%.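 Rule for the calls, unless noted: active = mean inhibition above about 50% in the one-dose retest (limit read from the data); inactive = the rest.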

SMILES	SENP8 block-1	PPC-1+TRAIL kill	SENP8 block-2	SENP7 block	SENP6 inh	C8 TRAIL sens	SENP8 conf-2	others
COc1cc(C)c(CN2CC=C(c3ccc(F)cc3)CC2)cc1C	43.4*	nt	-4.8	8.9	6.1	5.8	6.6
O=c1cc(C2CCNCC2)[nH][nH]1	54.6*	-9.8	-2.0	17.9	6.1	-12.6	19.4
COc1ccccc1CCNC(=O)CCC(=O)N1CC2C[C@@H](C1)Cn1c2cccc1=O	46.1*	nt	2.4	-4.3	-6.5	14.8	1.4
CCN(CC)P(=O)(Oc1ccccc1)Oc1ccccc1	15.3	-4.0	1.5	-1.6	-20.2	4.6	nt
S=P(N1CCCCCC1)(N1CC1)N1CC1	-1.7	nt	nt	nt	nt	-0.1	nt
CC(C)c1ccc(N=Nc2c(O)[nH]c(=O)[nH]c2=O)cc1	24.4	30.7	-8.9	1.2	-7.9	36.8	nt
O=C(O)c1ccc(-[n+]2c(-c3ccccc3)cc(-c3ccccc3)cc2-c2ccccc2)cc1	-16.4	nt	1.0	-3.7	-11.0	3.9	nt
CC12CC1(C)C(=O)N(c1cc(Cl)cc(Cl)c1)C2=O (stereo not drawn)	-2.3	nt	nt	nt	nt	-6.8	nt
CCCCn1c(N)c(C(=O)OCCOC)c2nc3ccccc3nc21	-454.1	18.6	3.4	4.2	5.4	-0.9	nt
CC12CN3CC(C)(CN(C1)C31CCOCC1)C2=O	40.7*	34.4	-1.6	-7.5	5.0	-2.5	4.8
CCOC(=O)Cn1cc([N+](=O)[O-])nc1[N+](=O)[O-]	55.7*	-3.7	9.7	14.7	-1.5	6.9	23.7
CN1CC[C@@]2(C)c3cc(O)ccc3N(C)C2O1 (stereo partly drawn)	-76.6	nt	23.8	33.8	57.1*	3.5	nt	SENP8 conf-1=28.9;SENP6 conf=55.7*;SENP7 confirm=30.2;Casp3 select=-3.6;SENP luc ctr=-8.6
CN(C)C(=O)Oc1cccc(-c2cn3cc(Cl)ccc3n2)c1	-184.7	39.7	-1.3	3.9	-10.6	42.9	nt
CC1CN(c2ccc([N+](=O)[O-])cc2Cl)CCN1 (stereo not drawn)	32.2*	5.8	-6.3	2.1	9.8	-6.0	14.2
NNc1n[nH]c(=S)n1N	42.0*	2.3	-2.3	4.8	-6.6	17.3	22.3
Clc1cccc(Cl)c1NC1=NCCS1	6.8	nt	nt	nt	nt	-15.7	nt
CC(C)COC(=O)c1ccccc1C(=O)OCC(C)C	48.5*	7.7	-1.6	0.9	-16.2	-8.8	7.7
O=C(CCc1ccccc1)N1C[C@H]2C[C@@H](C1)c1cccc(=O)n1C2	61.2*	nt	-17.3	-13.1	-16.2	-0.6	28.6
CCC(COC(=O)NC)NC(=O)Oc1cccc(C)c1 (stereo not drawn)	18.2	28.2	-5.6	-9.7	-10.8	-10.2	nt
CC(=O)Nc1ccccc1OP1(=O)COc2ccccc2OC1	10.0	6.1	-6.2	-5.7	-7.8	1.1	nt
Nc1c(C(=O)NCc2ccco2)c2nc3ccccc3nc2n1Cc1ccccc1	-395.1	24.1	11.1	14.1	15.9	5.0	nt
CNC(=O)NC(O)C(Cl)(Cl)Cl (stereo not drawn)	11.0	nt	-6.6	-2.3	-8.1	2.1	nt
COc1ccc(OC)c(N2C(=O)NC(=O)/C(=C/c3ccc([N+](=O)[O-])s3)C2=O)c1	62.9*	19.2	16.0	10.5	55.0*	-6.1	nt	SENP8 conf-1=-8.8;SENP6 conf=21.9;SENP7 confirm=6.8;Casp3 select=-4.6;SENP luc ctr=-6.2
S=C1NC2(CCCCC2)NC12CCCCC2	32.1	10.0	1.9	7.2	-2.1	-1.9	nt
N/C(=N\N=C\c1ccc(O)cc1O)N[N+](=O)[O-]	11.5	13.5	50.9*	52.2*	14.5	-8.2	nt	SENP8 conf-1=61.2*;SENP6 conf=60.2*;SENP7 confirm=86.5*;Casp3 select=88.4*;SENP luc ctr=68.5*
SMILES	SENP8 block-1	PPC-1+TRAIL kill	SENP8 block-2	SENP7 block	SENP6 inh	C8 TRAIL sens	SENP8 conf-2	others
COc1cc2c(c(OC)c1OC)-c1ccc(O)c(=O)cc1[C@@H](N)CC2	52.6*	nt	0.2	6.8	-8.1	12.4	-12.3
ClC(Cl)=C(c1ccc(Cl)cc1)c1ccc(Cl)cc1	18.2	nt	7.6	-9.0	-2.6	-0.4	nt
O=C(Nc1cc(Cl)cc(Cl)c1)N1Cc2ccccc2-n2nncc2C1	6.3	nt	nt	nt	nt	-11.8	nt
CN1C(=O)C(Cc2ccccc2)C(=O)N(C)C1=O	9.4	nt	nt	nt	nt	-5.7	nt
CN1/C(=C\C=Nc2ccccc2)C(C)(C)c2ccccc21	-15.1	13.1	3.2	2.2	1.0	3.3	nt
CN1C(=O)C(Cc2ccsc2)C(=O)N(C)C1=O	47.0*	6.0	4.5	0.7	-0.2	0.6	35.4
O=C(N/N=C/c1c(O)n(C2CC2)c(=S)[nH]c1=O)c1ccccc1O	-234.6	18.2	82.9*	82.6*	81.5*	-2.9	nt	SENP8 conf-1=88.4*;SENP6 conf=85.5*;SENP7 confirm=94.6*;Casp3 select=87.4*;SENP luc ctr=25.3
COC(=O)C1=C(c2cccc(OCc3ccccc3)c2)C[C@@H]2CC[C@H]1N2C(=O)NCc1cccc(C(F)(F)F)c1	8.3	nt	3.9	-2.8	13.7	-2.6	nt
O=[N+]([O-])c1ccc(N2CCNCC2)c2ncccc12	nt	17.2	nt	nt	nt	nt	nt
C[C@]12C[C@H](O)[C@@H](O)C[C@@H]1CC[C@@H]1[C@@H]2CC[C@]2(C)C(=O)CC[C@@H]12	49.1*	nt	nt	nt	nt	-2.5	6.0
COc1ccccc1N1CCN(Cc2cccc(Br)c2)CC1	17.4	nt	14.0	-5.1	-0.9	-11.8	nt
Cc1ccc2c(c1N)C(=O)c1ccccc1C2=O	29.2	nt	62.6*	62.2*	65.5*	10.9	nt	SENP8 conf-1=18.8;SENP6 conf=22.1;SENP7 confirm=50.3*;Casp3 select=25.3;SENP luc ctr=17.8
CN1[C@@H]2CCC[C@H]1CC(=O)C2	8.0	nt	nt	nt	nt	-1.6	nt
O=[N+]([O-])c1ccc(N2CCNCC2)cc1N1CCCCCC1	47.8*	4.2	-3.8	-1.1	-11.5	-3.4	12.7
Cc1ccc(-c2cc(-c3ccccc3)cc(-c3ccccc3)[n+]2-c2ccc(C(=O)O)cc2)cc1	-346.6	nt	-2.0	-2.9	-8.7	-5.6	nt
NC(=Nc1ccccc1)NN=Cc1c[nH]c2ccccc12	10.2	nt	nt	nt	nt	-11.4	nt
